Data: PubChem BioAssay (NCI)
Values joined by “and” are separate entries in the source; they are usually repeats but may differ in a detail not shown here. Equal values may be shown once. The panel holds about 83,000 compounds, 20% with a hit somewhere; the sample as a whole holds those more often.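 Each cell line was grown in a 96-well plate and treated with one concentration of compound for 48 hours. Values below 10 were considered active.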 A number with no mark means an inactive call. Active and inactive are the calls of the source.

The molecules below were run on MDA-MB-468 breast (assay: NCI-60 one-dose screen, 48 h (100 = growth as untreated, 0 = no growth, -100 = all killed)). Settings: 10 µM unless noted.

SMILES	growth
Cc1cc(O)c(C(C)C)cc1N=O	62.6% and 104%
O=C(/C=C\c1ccc(NCc2ccc(C(=O)O)cc2)cc1)CCl	76.7%
Cc1cc(O)cc2c1[C@H]1CC[C@]3(C)[C@@H](O)CC[C@H]3[C@@H]1C=C2	96.8%
C#CCOc1ccc2ncnc(Nc3ccc(NC(=O)CCl)cc3)c2c1	-57.7% (active)
COc1cc(C2CC(c3cccc(Nc4ccncc4)c3)=NN2c2cc(Cl)cc(Cl)c2)cc(OC)c1OC (stereo not given)	-11.9% (active)
COc1cc2c(cc1OC)N(CCO)C1=C(C(=O)OC1)C2c1ccc(Cl)c(Cl)c1 (stereo not given)	112%
Cn1cc(-c2nc(-c3c[nH]c4ccccc34)cs2)c2cccnc21	-12.5% (active)
N/C(=N\c1nc2ccccc2[nH]1)NC(=O)Cc1cccc2ccccc12	79.8%
Nc1nn(C(=O)Nc2ccc(Cc3ccccc3)cc2)c2ccc(Cl)cc12	72.3%
C#CCNCCN1C(=O)c2ccc3c4c(ccc(c24)C1=O)C(=O)N(CCNCC#C)C3=O	17.1%
Fc1cnccc1C1CC(c2ccc(N3CCNCC3)cc2)=NN1 (stereo not given)	114%
Cc1ccc(Cl)cc1NC(=O)c1cc2ccccc2cc1O	-58.7% (active)
Nc1ncc(-c2ccc3ncnc(NCc4ccccc4)c3c2)cn1	-11.7% (active)
COc1ccccc1/C=C/C=N/NC1=NC2C(S1)N(C)C(=O)N2c1ccccc1 (stereo not given)	38.5%
Cc1c(C(=O)/C=C/c2csc3ccccc23)[n+](=O)c2ccccc2n1[O-]	-16.5% (active)
O=C(Nc1ccc(-n2cc(-c3ccncc3)c(-c3ccc(Cl)c(O)c3)n2)cc1)c1cc(Cl)cc(Cl)c1	57.6%
CCCCCCCCCNCCCCCCCCC	22.5%
COc1cc2nc(-c3ccc(C(F)(F)F)cc3)cc(OCCCNCC3CCCO3)c2cc1OC (stereo not given)	14.2%
Nc1ncc(-c2ccc3ncnc(N4CCc5ccc(Cl)cc54)c3c2)cc1C(F)(F)F	-36% (active)
CCCC(=O)Oc1ccc(/C(=C(\C)c2ccc(Cl)cc2)c2ccc(OCCN(CC)CC)cc2)cc1	-64.1% (active)

SMILES	growth
COc1ccc2nc3ccccc3c(NCc3ccccc3)c2c1	-9.89% (active)
Cc1cc(CC(=O)NCCO)n(CCO)c(=O)c1	113%
CC12CCCCC1C(C(N)=O)C(=O)O2 (stereo not given)	122%
N/C(=N\c1nc2ccccc2s1)NC(=O)Nc1cccc2ccccc12	3.96% (active)
N=C(N)c1ccc(-c2ccc(-c3ccc(Cl)cc3Cl)s2)nc1	-13.7% (active)
N#Cc1c(-c2ccc(Cl)cc2)csc1NC(=O)Nc1ccc(Cl)c(C(F)(F)F)c1	-9.61% (active)
CC/C=C\C[C@H](O)C/C=C1/C(=O)C=C[C@@H]1C/C=C\CCCC(=O)OC	3% (active)
CCc1cc(Cl)c(OC)c(C(=O)NCC2CCCN2CC)c1O (stereo not given)	77.1%
COc1cc(/C=N/n2cnc3oc(-c4ccccc4)cc3c2=N)cc(CN2CCCCC2)c1O	-35.8% (active)
Cn1c(-c2nonc2NC(=O)c2ccc(F)cc2)nc2ccccc21	99.5%
CC(=O)OC(C)COc1ccc(-c2ccccc2)cc1 (stereo not given)	98.4%
COc1ccc(C(=O)/C=C/c2ccc(C)cc2)cc1OC	47.6%
COc1ccc(OC)c(NCC(=O)n2nc(/C=C\c3ccc(O)c(OC)c3)cc2/C=C\c2ccc(O)c(OC)c2)c1	12.1%
N#CC1=C(N)Oc2c(c(N)nn2-c2ccccc2)C1c1ccc(Cl)cc1 (stereo not given)	117%
O=[N+]([O-])c1ccccc1/C=N\NC(=S)N/N=C/c1ccccc1[N+](=O)[O-]	30.7%
CC[C@H]1OC(=O)[C@H](C)[C@@H](O[C@H]2C[C@@](C)(OC)[C@@H](O)[C@H](C)O2)[C@H](C)[C@@H](O[C@@H]2O[C@H](C)C[C@H](N(C)C)[C@H]2O)[C@](C)(O)C[C@H](C)CN(C)[C@H](C)[C@@H](O)[C@]1(C)O	86.7%
CN1CCN(CCCOc2ccc3nc(Nc4ccc(C(F)(F)F)c(Cl)c4)ccc3c2)CC1	30%
CC(C)(C)n1nnnc1C(Nc1cccc2c1OCO2)c1cc2cccc3ccc4cccc1c4c32 (stereo not given)	51.7%
COc1cc(C2C3=C(COC3=O)N(CCO)c3cc4c(cc32)OCO4)cc(OC)c1OC (stereo not given)	0.559% (active)
Cn1nc(C(C)(C)C)cc1NC(=O)Cc1ccc(/C=C2\C(=O)Nc3ccccc32)cc1	20%
